Among all 310,000 compounds or so, about 14,000 (4.5%) showed an effect of 50% or more. The effect is printed as a negative number. The list comes from a sample in which strong results are over-represented; it also holds similar structures and randomly drawn compounds.
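Further: peak tail current of the secondary pulse compared with the same well before compound.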

The target of the experiment is human ether-à-go-go-related gene (hERG) potassium channel (human, UniProt Q12809). Kind of experiment: primary screen, population patch clamp on CHO cells stably expressing hERG; higher = less effect of the substance.
Sequence of human ether-à-go-go-related gene (hERG) potassium channel (Q12809 whole entry, looked up): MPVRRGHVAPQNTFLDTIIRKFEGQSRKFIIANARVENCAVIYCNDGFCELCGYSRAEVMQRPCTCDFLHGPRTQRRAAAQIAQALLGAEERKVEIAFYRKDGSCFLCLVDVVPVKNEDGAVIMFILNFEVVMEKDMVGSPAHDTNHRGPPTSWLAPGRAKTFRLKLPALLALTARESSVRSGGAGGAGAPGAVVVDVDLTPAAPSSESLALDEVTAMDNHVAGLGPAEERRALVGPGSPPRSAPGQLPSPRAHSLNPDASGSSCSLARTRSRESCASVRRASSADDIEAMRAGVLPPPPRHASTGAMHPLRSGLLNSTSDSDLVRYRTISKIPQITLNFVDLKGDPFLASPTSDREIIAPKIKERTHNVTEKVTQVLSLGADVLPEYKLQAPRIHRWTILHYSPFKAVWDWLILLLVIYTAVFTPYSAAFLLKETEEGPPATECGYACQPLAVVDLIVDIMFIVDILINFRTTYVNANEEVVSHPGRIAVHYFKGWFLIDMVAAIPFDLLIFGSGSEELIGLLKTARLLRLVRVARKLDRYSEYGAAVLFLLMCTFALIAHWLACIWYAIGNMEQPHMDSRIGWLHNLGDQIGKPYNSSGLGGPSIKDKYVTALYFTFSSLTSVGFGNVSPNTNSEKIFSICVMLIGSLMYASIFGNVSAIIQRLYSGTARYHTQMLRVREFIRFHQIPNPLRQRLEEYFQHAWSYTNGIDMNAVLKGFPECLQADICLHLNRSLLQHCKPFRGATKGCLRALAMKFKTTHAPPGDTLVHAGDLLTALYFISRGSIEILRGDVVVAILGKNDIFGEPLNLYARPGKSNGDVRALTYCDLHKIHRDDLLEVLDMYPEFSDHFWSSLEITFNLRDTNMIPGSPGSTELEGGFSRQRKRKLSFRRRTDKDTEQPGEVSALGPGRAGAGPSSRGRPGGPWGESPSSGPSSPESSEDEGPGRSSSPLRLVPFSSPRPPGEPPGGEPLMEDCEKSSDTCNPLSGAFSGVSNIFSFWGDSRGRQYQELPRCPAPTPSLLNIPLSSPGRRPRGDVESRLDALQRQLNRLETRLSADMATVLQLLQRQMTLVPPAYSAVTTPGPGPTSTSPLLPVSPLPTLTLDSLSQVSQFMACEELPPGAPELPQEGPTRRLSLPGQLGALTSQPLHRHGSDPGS
As for `CCN(CC(=O)Nc1cc(OC)ccc1OC)Cc1nc2ccccc2c(=O)[nH]1`, the “hERG current change (%, negative = inhibition) at 10uM” value amounted to -8.33%.

Take `CCCCCC(=O)Nc1cccc(C2=NOC3(C2)C[C@@H](C(N)=O)N(C(=O)c2ccc(Cl)cc2)C3)c1` (stereo partly shown): the “hERG current change (%, negative = inhibition) at 10uM” value is on record as -29.6%. As to `COCc1cccc(C2=CC(=O)C[C@H](c3ccc(OC)cc3)C2)c1`, the “hERG current change (%, negative = inhibition) at 10uM” value is -20.7%.

For the compound `COc1cc(C(C)=O)ccc1OCC(O)CN1CCN(c2ccccc2)CC1` (stereo not shown), the “hERG current change (%, negative = inhibition) at 10uM” value is reported as -31.5%. On to `O=C(COC(=O)Cc1cn2ccsc2n1)Nc1nc2ccccc2s1`, for which the “hERG current change (%, negative = inhibition) at 10uM” value was found to be 8.88%. For `Cc1cc2c(c(=O)n1Cc1ccccn1)C(c1ccc3c(c1)OCO3)C(C#N)=C(N)O2` (stereo not shown), the “hERG current change (%, negative = inhibition) at 10uM” value is -0.622%.

With `CCOC(=O)c1cnc(SCC(=O)NCc2ccco2)nc1N`, the “hERG current change (%, negative = inhibition) at 10uM” value is given as -14.5%. In the case of `O=C1c2ccccc2NC(c2cccc(F)c2)N1Cc1ccccc1` (stereo not shown), the “hERG current change (%, negative = inhibition) at 10uM” value is listed as -71.1%. `COc1ccc(C)cc1NC(=O)CCN1CCN(C/C=C/c2ccccc2)CC1`: the “hERG current change (%, negative = inhibition) at 10uM” value is recorded as -77.1%. Under `COc1ccc(C(c2c(NC(=O)c3ccco3)sc(C)c2C)N2CCOCC2)cc1OC` (stereo not shown) stands -15%. Take `COc1ccc(C2=NS(=O)(=O)N(C)C(C(=O)NC3CCCC3)=C2)cc1`: the “hERG current change (%, negative = inhibition) at 10uM” value is on record as 2.43%. As to `CCN1CCN(Cc2cc(Br)cc(Br)c2O)CC1`, the “hERG current change (%, negative = inhibition) at 10uM” value was -50.6%. Take `CCCCOc1ccc(/C=C/C(=O)N(CC)CC(=O)Nc2ccc3c(c2)OCCO3)cc1OC`: the “hERG current change (%, negative = inhibition) at 10uM” value was -28.9%. Turning to `Cc1c(C(=O)OCC(=O)N(C)Cc2ccccc2)oc2ccccc12`, the “hERG current change (%, negative = inhibition) at 10uM” value was -29.4%. As for `CCOC(=O)N1CCC(N(CCN(C)C)C(=S)Nc2ccccc2C)CC1`, the figure is 3.33%. Turning to `Cc1ccc(C(=O)N(Cc2cccnc2)Cc2cc3cc(C)ccc3n3nnnc23)cc1`, the “hERG current change (%, negative = inhibition) at 10uM” value is reported as -23.8%. Under `CN1C(C(=O)NCCc2cccs2)CC2Cn3c(nc4cc(Cl)c(Cl)cc43)C21` (stereo not shown) stands -63.6%; under `CCc1cccc2c(C(=O)COC(=O)C3=NNC(=O)CC3)c[nH]c12`, -51.6%; under `Cc1cccc(NC(=S)N2CCCN(c3ncccc3[N+](=O)[O-])CC2)c1`, -16.7%. As for `CCOC(=O)c1c(-c2ccccc2)oc2ccc(O)c(CN(C)C)c12`, the figure is -40.2%; as for `Cc1cccc(NC(=O)CSc2ccc3nnc(-c4cccnc4)n3n2)c1`, -30.1%. With `Cc1ccc(NC(=O)C(=O)NNC(=O)c2ccccc2C)cc1Cl`, the “hERG current change (%, negative = inhibition) at 10uM” value is -5.32%. Take `CCCCN(C)C1=Nc2cccc3cccc1c23`: the “hERG current change (%, negative = inhibition) at 10uM” value is -72%.

Turning to `O=C(CN1C(=O)NC2(CCCCCC2)C1=O)NCCc1ccccc1`, the “hERG current change (%, negative = inhibition) at 10uM” value was 1.14%. In the case of `Cc1c(CCC(=O)NCCCn2ccnc2)c(=O)oc2cc3occ(C(C)(C)C)c3cc12`, the “hERG current change (%, negative = inhibition) at 10uM” value is given as -77.7%. `Cc1ccccc1OCC(O)CN1CCCCC1.Cl` (stereo not shown): the “hERG current change (%, negative = inhibition) at 10uM” value came out at 9.68%. With `CC(C)CCN1C(=O)c2ccc(C(=O)NCC3CCCO3)cc2C1=O` (stereo not shown), the “hERG current change (%, negative = inhibition) at 10uM” value is -8.48%.

For `COc1ccc(C(=O)NCC(=O)NCC(=O)OCC(=O)c2ccc(Br)cc2)cc1`, the “hERG current change (%, negative = inhibition) at 10uM” value stood at 15.3%. As for `O=C(COC(=O)Cc1cccc2ccccc12)Nc1ccccc1-c1ccccc1`, the figure is 9.26%; as for `COCCN1CCN(c2c(C)c(C)nc3cc(-c4cccc(OC)c4)nn23)CC1`, -15.6%.

In the case of `Cc1cccc(OCC(=O)NNC(=O)c2ccc([N+](=O)[O-])cc2)c1`, the “hERG current change (%, negative = inhibition) at 10uM” value is 1.5%. As for `CCC(CO)[n+]1c(C)cc(/C=C2\Sc3ccccc3N2Cc2ccccc2)cc1C.[Br-]` (stereo not shown), the “hERG current change (%, negative = inhibition) at 10uM” value is reported as -75.6%. Turning to `COc1ccc(CC(=O)NCC2CCCN(Cc3cc(OC)cc(OC)c3)C2)cc1` (stereo not shown), the “hERG current change (%, negative = inhibition) at 10uM” value is listed as -21%. As for `O=C(CCN1C(=O)c2ccccc2C1=O)N1CCN(Cc2ccccc2)CC1`, the figure is -22.8%; as for `CCOC(=O)C1(CCc2ccccc2)CCN(Cc2ccn[nH]2)CC1`, -72.5%; as for `C/C(=N\NC(=O)c1cccc(S(=O)(=O)N2CCOCC2)c1)c1ccc(C)cc1`, -3.88%. Under `CSc1ccc(Cn2nnc(C(=O)NCc3ccccc3)c2N)cc1` stands -0.141%; under `CN(CC(=O)Nc1ccc(F)c(F)c1F)C(=O)C1CSC2(C)CCC(=O)N12` (stereo not shown), -5.92%; under `COc1ccc(C(=O)CSc2nnc(NC(=O)C3CC(=O)N(c4cccc(OC)c4)C3)s2)cc1` (stereo not shown), 15.6%. Take `CCCCCCCNC(=O)C1(CC2CC(c3ccc(Cl)cc3)=NO2)CCN(C(=O)CCCCCBr)CC1` (stereo not shown): the “hERG current change (%, negative = inhibition) at 10uM” value was -79%.

Consider `COCCCNC(=O)c1cc(-c2cccnc2)nc2ccc(S(=O)(=O)N3CCCCCC3)cc12`, for which the “hERG current change (%, negative = inhibition) at 10uM” value is reported as 30.6%. `Cc1ccc(-n2c(SCC(=O)N/N=C/c3c(C)nn(-c4ccccc4)c3C)nc3ccccc3c2=O)cc1`: the “hERG current change (%, negative = inhibition) at 10uM” value came out at -7.33%. In the case of `CCOC(=O)C1CCCN(C(=O)CCn2nnnc2CN2CCOCC2)C1` (stereo not shown), the “hERG current change (%, negative = inhibition) at 10uM” value is 18.4%. As for `Cl.Fc1ccc2c(c1)nnn2C1CCN(Cc2nnnn2CCc2ccccc2)CC1`, the figure is -61.3%; as for `CCNC(=O)c1cc2c(=O)n3cccc(C)c3nc2n(CCc2ccccc2)c1=N`, -80.3%; as for `O=c1cc(-c2ccccc2)oc2ccccc12`, -4.17%.

For `Cc1ccc(-c2ccc(=O)n(CC(=O)N3CCC4(CC3)OCCO4)n2)cc1`, the “hERG current change (%, negative = inhibition) at 10uM” value is listed as 5.07%. Take `COP(=O)(NS(=O)(=O)c1ccccc1)OC`: the “hERG current change (%, negative = inhibition) at 10uM” value was 19.9%. On to `CCCCC(c1nnnn1C(C)C)N1CCN(C(=O)c2ccco2)CC1.Cl` (stereo not shown), for which the “hERG current change (%, negative = inhibition) at 10uM” value is recorded as -18.9%. Under `CC1(C)CC(=O)C(C=Nc2cccnc2/N=C/C2=C(O)CC(C)(C)CC2=O)=C(O)C1` stands 14%.

For the compound `Cc1cc(S(=O)(=O)Nc2ccc3c(c2)n(C)c(=O)n3C)ccc1F`, the “hERG current change (%, negative = inhibition) at 10uM” value was -0.399%. As for `CCCCCCN=C(C)c1ccccc1O`, the figure is 20.2%; as for `COc1cccc(OC)c1NC(=O)CN1CCC(NC(=O)c2cccc(F)c2)CC1`, 1.5%; as for `COC(=O)C(NC(=O)CCC(=O)N[C@@H](C(=O)OC)c1ccccc1)c1ccccc1` (stereo partly shown), 9.88%.

With `Nc1nc(CSCCO)nc(Nc2ccc(F)cc2)n1`, the “hERG current change (%, negative = inhibition) at 10uM” value was 16.1%.

Source of the values: publication PMC4336329 (PLoS ONE, 2015).
